In PubChem BioAssay (NCI) one finds growth inhibition data, which are given here for 16 compounds.

“And” between values parts separate entries of the source, which are not always exact repeats. Equal entries are not always repeated. The panel holds about 79,000 compounds, 15% with a hit somewhere; the sample as a whole holds those more often. The source made the active and inactive calls. No stated cut-off is given here; in the data, active means growth inhibition above about 70%; inactive means the rest.

This experiment in a line: NCI Yeast Anticancer Drug Screen. Data for the rad50 strain (AID 155).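 Further: 0% = growth of vehicle-only cultures of the same strain.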 The settings on record: S. cerevisiae rad50 strain growth inhibition; at 50.0 µM (retest, dose inferred, filed as 5.0); active compounds read high. Summed up: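 Growth of the mutant yeast was measured after compound exposure and referenced to vehicle-treated cultures.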
For the compound `Oc1c(Cl)cc(Cl)cc1Cc1cc(Cl)cc(Cl)c1O`, the growth inhibition is 98% (active).
`COc1cc(OC)c(OC)cc1/C=C\c1ccnc2ccccc12`: the growth inhibition is 73% (active).
Take `CC(C)C1=CC23CCC4C(C)(C(=O)O)CCCC4(C)C2CC1C1C(=O)OC(=O)C13` (stereo unspecified): the growth inhibition is 99% (active).
As for `CN(C)c1nc(N)c(C#N)c(C#N)c1C#N`, the growth inhibition was 62% (inactive).
As to `C/C(=N\NC(=S)N1CCN(c2ccccn2)CC1)c1nccs1`, the growth inhibition is 98% (active).
For `CCCCCCCCCCCCCCCCCCOCC(COP(=O)([O-])OCC[N+](C)(C)C)OC` (stereo unspecified), the growth inhibition was -9% (inactive).
Turning to `COc1ccc2nc(C)cc(NCCCCCCCCCNc3cc(C)nc4ccc(OC)cc34)c2c1`, the growth inhibition was 94% (active).
Regarding `CC1CC[P+](c2ccccc2)(c2ccccc2)c2c1ccc1ccccc21` (stereo unspecified), the growth inhibition was 98% (active).
Consider `CC(C)C1=C(O)C2=C(C(=O)C1=O)C1(C)CCCC(C)(C)C1CC2O` (stereo unspecified), for which the growth inhibition is 98% (active).
As to `CC(=O)[O-].[O-]c1c(Cl)cc(Cl)cc1/C=N/Nc1ccccn1.[Zn+2]`, the growth inhibition was 93% (active).
As to `O=C(c1ccccc1)C(c1ccccc1)C(O)c1ccc([N+](=O)[O-])cc1` (stereo unspecified), the growth inhibition was 89% (active) and 99% (active).
`Clc1nc(Cl)c(Cl)c(Cl)n1`: the growth inhibition was 98% (active).
The same measure for `COc1cccc2c1C(=O)c1c(O)c3c(c(O)c1C2=O)C[C@@](O)(C(C)=O)C[C@@H]3OC1CC(N(C)C)C(O)C(C)O1` (stereo partly specified): 98% (active); for `CN1C(c2ccccc2)CC(=NOCc2ccccc2)CC1c1ccccc1` (stereo unspecified): 96% (active).
Consider `Cc1ccc(NCCN(C)C)c2c(=O)c3cc(O)ccc3sc12`, for which the growth inhibition was 99% (active).
The same measure for `N#CC1(C2SCCS2=O)C2=C(C(=O)c3ccccc3C2=O)N2CCCC21` (stereo unspecified): 56% (inactive).
